# Measured values published in PMC5540273 (PLoS ONE, 2017).
# Key:
# Conditions in all cases: concentration: 1 μM, replicates: in singlicate; n = 1
# CAMK2G = system: CAMK2G
# CAMK4 = system: CAMK4
# CAMKK1 = system: CAMKK1
# CAMKK2 = system: CAMKK2
# CASK = system: CASK
# CDC2L1 = system: T1, CDC2L1
# T1 construct: gene CDK11B
# CDC2L2 = system: CDC2L2
# CDC2L5 = system: T2, CDC2L5
# T2 construct: gene CDK13
# CDK11 = system: T3, CDK11
# T3 construct: gene CDK19
# CDK2 = system: CDK2
# 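Further: KINOMEscan kinase panel screen.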
SMILES,%Inh (CAMK2G) [%],%Inh (CAMK4) [%],%Inh (CAMKK1) [%],%Inh (CAMKK2) [%],%Inh (CASK) [%],%Inh (CDC2L1) [%],%Inh (CDC2L2) [%],%Inh (CDC2L5) [%],%Inh (CDK11) [%],%Inh (CDK2) [%]
CN(C)c1cc(-c2ccc3c(N)n[nH]c3c2)nc(N)n1 [GSK2219329],19,0,0,9,0,0,22,0,0,10
O=C(Nc1n[nH]c2nc(-c3ccccc3)c(Cl)cc12)C1CC1 [SB-734909],0,0,0,1,35,0,18,0,0,2
CCn1c(-c2nonc2N)nc2ccccc21 [SB-693162/GW549034],1,0,9,0,0,0,29,0,11,0
CN1C(=O)C(Nc2ccccc2)=C(c2ccccc2)C1=O [SB-300079],0,0,0,0,0,0,0,0,0,0
Cc1cccc(-c2cc(-c3c[nH]nc3-c3ccccn3)ccn2)c1 [GW679395],21,0,9,7,24,0,0,0,9,0
COC(=O)c1c(-c2ccccc2)c2cc(Br)ccc2c(=O)n1Cc1ccc(NC(=O)CCC(=O)O)cc1,8,0,0,0,0,16,0,13,7,4
Nc1nc(N)c2nc(-c3ccccc3)[nH]c2n1 [SKF-12778],4,0,6,0,0,0,0,5,0,0
COc1cc(Nc2nccc(N3CCC(NC(=O)C(C)c4ccc(Cl)cc4)C3)n2)cc(OC)c1OC (stereo not shown) [GSK1379757],21,0,0,1,0,0,13,0,3,0
COc1ccc(-c2coc3ccc(-c4nnc(SCc5cccc(C#N)c5)o4)cc23)cc1,0,0,0,0,8,0,10,0,0,6
Cl.NS(=O)(=O)c1cccc(Nc2cc(-c3ccc(F)cc3)n[nH]2)c1 [GW824645],0,2,0,0,20,0,0,0,3,5
CCC(=O)c1c(-c2ccccc2)c2cc(Cl)ccc2c(=O)n1Cc1cc(S(C)(=O)=O)n(CC(N)=O)n1,0,0,0,0,0,0,6,0,0,0
Nc1ncnc2c1ncn2-c1cccc2ccccc12 [SKF-97184],0,38,0,0,22,0,11,26,23,0
COc1cc(Nc2ccnc3ccc(C(F)(F)F)cc23)cc(OC)c1OC [GW577382],12,10,15,0,25,0,17,0,19,4
COc1cccc(-n2cnc3c(N)ncnc32)c1 [SKF-97416],8,4,4,6,20,0,2,36,1,4
Nc1ncnc2c1ncn2-c1cccc(F)c1 [SKF-97560],0,0,0,0,47,1,15,23,0,0
CCC(=O)c1c(-c2ccccc2)c2cc(Cl)ccc2c(=O)n1Cc1ccc(C(=O)O)cc1,0,0,0,0,0,0,0,0,0,0
Cc1ccccc1COc1cc(-n2cnc3cc(Cl)ccc32)sc1C(N)=O [GW813349],0,0,0,0,17,0,0,0,23,0

SMILES,%Inh (CAMK2G) [%],%Inh (CAMK4) [%],%Inh (CAMKK1) [%],%Inh (CAMKK2) [%],%Inh (CASK) [%],%Inh (CDC2L1) [%],%Inh (CDC2L2) [%],%Inh (CDC2L5) [%],%Inh (CDK11) [%],%Inh (CDK2) [%]
COc1cc2ncn(-c3cc(OCc4ccncc4Br)c(C(N)=O)s3)c2cc1OC [GW854278],11,0,15,17,34,5,10,5,11,1
COc1ccc(-c2cc3c(C)nc(N)nc3n([C@H]3CC[C@H](O)CC3)c2=O)cn1,0,0,0,0,0,0,0,0,0,0
Cc1nn2c(=O)cc(N3CCOCC3)nc2n1Cc1cccc(Cl)c1Cl [GSK2342769],10,25,2,9,0,0,6,0,16,0
COc1cc2ncn(-c3cc(OCc4ccncc4)c(C(N)=O)s3)c2cc1OC [GSK336313],18,0,0,22,7,0,23,0,0,0
COC(=O)c1c(-c2ccccc2)c2cc(Br)ccc2c(=O)n1Cc1ccc(S(C)(=O)=O)cc1,21,0,10,30,0,11,0,14,24,6
Cc1c(Cn2c(C)nn3c(=O)cc(N4CCO[C@H](C)C4)nc23)cccc1C(F)(F)F [GSK2373690],18,0,0,10,14,0,8,0,14,0
CCc1ccc(-c2ccc3c(c2)-c2nn(C)cc2S(=O)(=O)N3C)cc1,4,0,22,9,14,0,0,16,8,0
O=C1NC(=O)C(c2ccccc2)=C1Nc1cccc(O)c1 [SB-390534],13,0,0,0,1,0,0,1,0,2
CCS(=O)(=O)c1ccc(OC)c(Nc2ncc(-c3ccc(F)cc3)o2)c1.Cl [GW591947],21,0,1,12,3,0,0,0,19,0
COc1ccc(-n2cnc3c(N)ncnc32)cc1 [SKF-97236],6,12,0,0,0,0,0,4,0,19
COc1cc2ncn(-c3cc(OCCCc4ccccc4)c(C(N)=O)s3)c2cc1OC [GSK205189],29,0,3,17,52,0,3,0,0,0
COc1ccc(Nc2nccc(N3CCC(NS(=O)(=O)c4ccc(NC(C)=O)cc4)C3)n2)cc1 (stereo not shown) [GSK1379729],9,4,12,5,0,0,17,0,11,2
CCC(=O)c1c(-c2ccccc2)c2cc(Cl)ccc2c(=O)n1Cc1cc(S(C)(=O)=O)n(CC(F)F)n1,0,0,0,6,5,1,2,24,0,0
C[C@@H]1CC[C@H](C(=O)NC2CCCCC2)CN1c1cc(-c2ccc3c(N)n[nH]c3c2)nc(N)n1 [GSK2291363],38,0,24,37,18,0,23,0,7,1
O=C(Nc1n[nH]c2cc(-c3ccccc3F)ccc12)C1CC1 [SB-733371],0,0,0,0,0,0,0,33,0,25
O=c1cc(N2CCOCC2)nc2n(Cc3ccc(F)c(Cl)c3)ccn12 [GSK2297099],28,0,28,24,2,3,28,0,0,0
O=C(NCCNc1ccnc(Nc2ccc(F)cc2)n1)Nc1ccc2c(c1)OCO2 [GSK1379882],21,0,10,15,18,9,20,0,10,0
